According to the supplement of paper PMC6555819:

Key:
Test in all cases: PBM binding z-score (relative to random genomic background probes); higher = stronger binding; sequences stand for … in GC…GCGATTGACAGCGTAGAATGAAGG
[1] = system: FXR:RXRa (NR concentration 270 nM, RXRa partner concentration 90 nM)
Summary of the method: (§1)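 Random background probes are the reference for binding z-scores. These scores derive from regression-normalized fluorescence on custom Agilent 4×180K protein-binding microarrays incubated 1 h with ligand-free nuclear receptor dimers. Binding was detected with antibodies against each partner (one per run).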

[2] = system: LXRa:RXRa (NR concentration 270 nM, RXRa partner concentration 90 nM)
Summary of the method: as §1

[3] = system: LXRa homodimer (NR concentration 270 nM)
Summary of the method: as §1

[4] = system: LXRb:RXRa (NR concentration 270 nM, RXRa partner concentration 90 nM)
Summary of the method: as §1

[5] = system: LXRb homodimer (NR concentration 270 nM)
Summary of the method: as §1

[6] = system: PPARa:RXRa (NR concentration 270 nM, RXRa partner concentration 90 nM)
Summary of the method: as §1

[7] = system: PPARg:RXRa (NR concentration 180 nM, RXRa partner concentration 90 nM)
Summary of the method: as §1

[8] = system: PPARg:RXRa 270nM:90nM, anti-RXR (NR concentration 270 nM, RXRa partner concentration 90 nM)
Summary of the method: as §1

[9] = system: PPARg:RXRa 30nM:10nM, anti-RXR (NR concentration 30 nM, RXRa partner concentration 10 nM)
Summary of the method: as §1

[10] = system: PPARg:RXRa 90nM:30nM, anti-RXR (NR concentration 90 nM, RXRa partner concentration 30 nM)
Summary of the method: as §1

[11] = system: PPARg:RXRa DBDmut IVT, anti-RXR (DBD mutation: RXRa K156A/R161A, NR concentration 270 nM, RXRa partner concentration 90 nM)
Summary of the method: as §1

[12] = system: PPARg:RXRa IVT, anti-PPARg (NR concentration 270 nM, RXRa partner concentration 90 nM)
Summary of the method: as §1

[13] = system: PPARg DBDmut:RXRa IVT, anti-PPARg (DBD mutation: PPARg1 K132A/R137A, NR concentration 270 nM, RXRa partner concentration 90 nM)
Summary of the method: as §1

[14] = system: PPARg DBDmut IVT, anti-PPARg (DBD mutation: PPARg1 K132A/R137A, NR concentration 270 nM)
Summary of the method: as §1

[15] = system: PPARg homodimer (NR concentration 180 nM)
Summary of the method: as §1

[16] = system: PXR:RXRa (NR concentration 270 nM, RXRa partner concentration 90 nM)
Summary of the method: as §1

[17] = system: PXR homodimer (NR concentration 270 nM)
Summary of the method: as §1

[18] = system: RARa:RXR (NR concentration 270 nM, RXRa partner concentration 90 nM)
Summary of the method: as §1

[19] = system: RARa homodimer (NR concentration 270 nM)
Summary of the method: as §1

[20] = system: RARb:RXRa (NR concentration 270 nM, RXRa partner concentration 90 nM)
Summary of the method: as §1

Sequence	PBM binding z-score [1]	PBM binding z-score [2]	PBM binding z-score [3]	PBM binding z-score [4]	PBM binding z-score [5]	PBM binding z-score [6]	PBM binding z-score [7]	PBM binding z-score [8]	PBM binding z-score [9]	PBM binding z-score [10]	PBM binding z-score [11]	PBM binding z-score [12]	PBM binding z-score [13]	PBM binding z-score [14]	PBM binding z-score [15]	PBM binding z-score [16]	PBM binding z-score [17]	PBM binding z-score [18]	PBM binding z-score [19]	PBM binding z-score [20]
CGTCCAAGGTCACAGGTCAGTGAAGAGATGACGG	7.44	5.62	1.31	4.1	0.374	6.12	7.73	6.93	3.6	5.82	4	5.24	0.709	0.624	2.75	4.99	0.786	6.06	1.32	5.63
CGTCCAAGGTCAAAGGTCAGTCAAGAGATGACGG	8.41	6.97	3.05	6.77	1.83	7.07	10.9	8.99	7.83	9.18	3.88	5.75	0.706	-0.299	2.8	7.08	1.81	9.03	1.5	5.97
CGTGAAAGTTCAACTAAGGTAACGTAAAGCACGC	6.32	6.09	4.26	3.89	1.84	4.98	3.58	4.78	1.6	3.39	-0.0451	1.86	0.513	0.603	2.63	5.31	3.52	3.81	1.22	5.19
CGAGCTAGGTCAGAACAGGACAGTGAAGGATGAT	1.62	0.749	-0.308	-0.00924	-0.647	1.11	1.11	0.596	-0.277	0.0129	1.93	1.04	-1.14	-1.15	0.363	0.798	-0.245	0.682	-0.341	2.89
CCTCCTGGGCCAAGGTCATTGATCAGTCAAAGCA	2.96	2.89	1.06	2.86	-0.68	3.57	1.39	2.83	0.457	1.75	-0.293	1.48	-1.33	-1.61	1.55	3.38	0.83	3.49	-0.129	3.47
CGTCCCAGGTCAAAGGTCAGTGAAGAGATGACGG	7.79	6.36	2.98	6.02	0.888	7.24	10.8	9.06	8.62	9.26	2.95	5.97	0.207	0.538	3.77	6.8	1.05	8.49	1.64	5.7
CGTCCAGGGTCAGCAGGTCAGTGAAAGCGACGTG	5.44	3.06	-0.214	3.1	-0.458	5.11	4.16	4.41	0.684	2.92	1.76	3.07	-0.496	-0.836	2.79	3.35	0.0152	4.85	0.53	4.69
AGTCAAAGTTAATCTAGGTAACGTAAGATATGCT	0.59	0.213	-0.267	-0.245	-0.44	1.29	1.78	1.41	0.619	0.829	2.39	4.39	1.49	1.19	-0.261	-0.201	0.136	0.155	0.301	0.39
CTTGCTAGGTCAATGGTCAGCTAAAGCAGCTCGC	2.93	2.77	0.107	1.33	-0.0348	3.41	5.43	5.94	4.16	5.69	5.14	4.93	-0.161	0.902	0.936	0.794	-0.623	1.83	-0.394	3.79
TGAATAAGGTTATAAGATCAGGGAACGTTGCAAA	1.45	1.38	0.228	1.24	-0.00633	2.31	0.925	1.57	1.06	1.53	0.667	1.08	1.27	0.778	0.811	0.858	-0.117	1.6	0.729	1.67
TCTTGTAGATCACCAGGAGGTTAAGAAAGATCGA	0.307	1.28	-0.0899	0.866	-0.174	1.39	-0.000569	1.19	2.45	1.52	1.92	1.27	0.392	0.634	-0.00402	0.915	-0.00438	1.15	-0.698	0.672
TCATATAGGTAATACAGATGAAAGTCGGCATCTA	0.463	0.531	0.032	0.521	0.268	1.08	1.47	1.93	4.02	2.97	3.53	2.32	1.22	1.05	0.725	0.46	0.387	0.646	1.28	0.19
CAAACTAGGTCAAGGTCCAAGTCGGTTTGTGCCA	3.75	2.44	0.225	1.55	-0.00943	5.05	8.9	7.5	6.37	7.89	8.66	8.37	3.91	1.65	2.64	1.63	-0.0807	2.31	0.849	4.18
CGAACTAGGTCTTTGACAGGACAGTGAATAGTAA	-0.13	0.047	-0.136	-0.238	-0.525	0.769	0.674	0.585	0.162	0.43	4.79	3.63	0.956	0.308	0.0171	-0.285	-0.19	0.0375	-0.136	0.0398
